The record followed here is PubChem BioAssay.

Activity calls are given as the source filed them. Unless noted, the rule behind the calls is not given here.

A short description of assay [1]: HepG2 liver cancer cell viability effects, profiling panel, resazurin fluorescence, 24 h, PK04 Diversity Set (AID 1172). Note: test concentration not given here. Particulars: higher = more signal.
Assay [2] is described as follows: basal S. cerevisiae growth modulation, no modifier, primary screen, OD600, strain BY4716, 24 h, basal condition (AID 1173). Particulars: OD600, 24 h, higher = more signal, called active from +8 up or from −8 down.
Assay [3] is described as follows: MM1S myeloma cell viability, profiling panel, resazurin fluorescence, basal, 24 h, PK04 Diversity Set (AID 1174).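 Note: MM1S multiple myeloma cell line; test concentration not given here.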 The following applies: higher = more signal, called active from +8 up or from −8 down.
The target in assay [4] is Dihydroorotate dehydrogenase (quinone), mitochondrial (Plasmodium falciparum (isolate 3D7)) (UniProt Q08210). Description: PfDHODH enzyme inhibitors, primary screen, biochemical, C-terminal His tag, absorbance 600 nm (AID 1175).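 Note: recombinant parasite enzyme with a five histidine tag at its C terminus; test concentration not given here.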 Particulars: DCIP absorbance 600 nm, higher = more signal, called active from +8 up or from −8 down.
Assay [5] is described as follows: P. aeruginosa biofilm formation inhibitors, primary screen, strain PAO1, LB-PBS medium, absorbance 600 nm (AID 1176). Note: test concentration not given here. Particulars: P. aeruginosa PAO1 growth/biofilm, A600, 12 h; higher = more signal.
Assay [6] can be described thus: S. cerevisiae RM11-1a growth modifiers, primary screen, strain RM11-1a, OD600, basal, 24 h (AID 1177).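 Note: cultures grown under basal conditions with no added stressor; test concentration not given here.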 Particulars: OD600, 24 h, higher = more signal, called active from +8 up or from −8 down.
Assay [7] in a line: E. coli acrAB mutant growth effects, primary screen, E. coli filamentation inducers, strain DRC39, OD650, 24 h (AID 1178).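 Note: growth measured as culture turbidity by optical density at 650 nm; test concentration not given here.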 The following applies: higher = more signal, called active from +8 up or from −8 down.
The nature of assay [8]: E. coli acrAB mutant growth effects, primary screen, E. coli filamentation inducers, strain DRC39, OD650, 48 h (AID 1179).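 Note: screen aims at cell division blockers that make cells filament.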 The following applies: E. coli DRC39 delta-acrAB growth, higher = more signal, called active from +8 up or from −8 down.
A short description of assay [9]: RPMI8226 myeloma cell viability, profiling panel, resazurin fluorescence, basal, 24 h, PK04 Diversity Set (AID 1180).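 Note: RPMI8826 multiple myeloma cell line at 5000 cells per well; test concentration not given here.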 The following applies: higher = more signal.
Assay [10] has as its target E3 ubiquitin-protein ligase XIAP (Homo sapiens) (UniProt P98170). As to the kind of experiment: XIAP binders, primary screen, biophysical, small-molecule microarray, fluorescence 635 nm (AID 1181).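 Note: score merges 667 nm emission and signal to noise over triplicate slides.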 Particulars: small-molecule microarray binding, higher = more signal.

Sequence of Dihydroorotate dehydrogenase (quinone), mitochondrial (Plasmodium falciparum (isolate 3D7)) (Q08210 whole entry, looked up): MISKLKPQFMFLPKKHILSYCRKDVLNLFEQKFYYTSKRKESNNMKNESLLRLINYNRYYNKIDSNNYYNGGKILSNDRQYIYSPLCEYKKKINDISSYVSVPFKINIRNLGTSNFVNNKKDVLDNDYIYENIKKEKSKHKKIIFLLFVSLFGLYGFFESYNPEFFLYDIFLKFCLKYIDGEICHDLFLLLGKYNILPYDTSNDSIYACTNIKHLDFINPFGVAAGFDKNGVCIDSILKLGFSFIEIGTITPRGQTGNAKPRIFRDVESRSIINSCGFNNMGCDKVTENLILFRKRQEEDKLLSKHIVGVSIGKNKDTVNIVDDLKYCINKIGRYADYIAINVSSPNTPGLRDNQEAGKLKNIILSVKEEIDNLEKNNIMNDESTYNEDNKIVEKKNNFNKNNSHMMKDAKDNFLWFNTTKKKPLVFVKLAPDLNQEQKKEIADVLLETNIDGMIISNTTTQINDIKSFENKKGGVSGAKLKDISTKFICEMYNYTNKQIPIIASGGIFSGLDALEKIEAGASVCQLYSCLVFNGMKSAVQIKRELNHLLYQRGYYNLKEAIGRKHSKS
Sequence of E3 ubiquitin-protein ligase XIAP (Homo sapiens) (P98170 whole entry, looked up): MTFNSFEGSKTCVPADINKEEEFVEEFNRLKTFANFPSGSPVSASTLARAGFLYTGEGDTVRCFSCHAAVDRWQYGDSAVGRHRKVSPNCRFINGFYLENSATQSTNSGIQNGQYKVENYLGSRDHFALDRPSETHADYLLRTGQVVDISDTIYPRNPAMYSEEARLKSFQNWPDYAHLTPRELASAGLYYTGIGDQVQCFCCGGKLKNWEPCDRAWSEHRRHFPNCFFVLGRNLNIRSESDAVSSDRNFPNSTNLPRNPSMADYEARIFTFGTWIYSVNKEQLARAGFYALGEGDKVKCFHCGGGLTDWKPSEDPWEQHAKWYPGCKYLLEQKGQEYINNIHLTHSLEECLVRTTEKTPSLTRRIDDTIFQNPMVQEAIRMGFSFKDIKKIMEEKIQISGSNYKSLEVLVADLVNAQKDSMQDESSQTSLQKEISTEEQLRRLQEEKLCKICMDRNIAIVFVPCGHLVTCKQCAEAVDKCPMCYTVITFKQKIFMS

Turning to `CC(C)=NOC[C@@H](C)[C@H](OCc1ccccc1)C(C)C`, the z-score was -0.593 in assay [1]; 0.201 (inactive) in assay [2]; -0.572 (inactive) in assay [3]; -0.115 (inactive) in assay [5]; 0.536 (inactive) in assay [6]; -0.161 (inactive) in assay [7]. Moreover, the z-score in assay [8] was -0.339 (inactive); in [9] it was 0.887. The composite z-score was 0.444 (inactive) in assay [4] and 0.0077 in [10].

With `C=CC1=C[C@H](O)[C@@H]2O[C@@H]2C12OCCCO2`, the z-score in assay [1] was 0.257; in [2], 0.301 (inactive); in assay [3] it was -0.458 (inactive); in assay [5], 0.262 (inactive); in assay [6] it was -0.838 (inactive); in assay [7] it was 0.451 (inactive). The z-score is 0.489 (inactive) in assay [8] and -0.38 in [9]. Besides, the composite z-score is 0.695 (inactive) in assay [4] and -0.03 in [10].

`CC(=O)OC[C@H]1O[C@H](CC=NO[C@H](C)c2cn([C@H](CO)Cc3ccccc3)nn2)C=C[C@@H]1OC(C)=O`: the z-score in assay [1] is 0.242; in assay [2], 1.53 (inactive); in assay [3], -0.376 (inactive); in [5] it was 0.642 (inactive); in assay [6], 1.57 (inactive); in assay [7], -0.182 (inactive). The values for the z-score in assay [8] and in assay [9] were -0.554 (inactive) and 0.103, respectively. Besides, the composite z-score in assay [4] was 0.53 (inactive); in assay [10], 0.699.

Turning to `COC(=O)CC=C[C@@H](C)[C@@H](C=NO[C@H](C)c1cn([C@H](CO)Cc2ccccc2)nn1)NS(=O)(=O)c1ccc(C)cc1`, the z-score is -0.891 in assay [1]; -1.17 (inactive) in assay [2]; -0.81 (inactive) in assay [3]; 0.0282 (inactive) in [5]; -0.476 (inactive) in [6]; 0.0146 (inactive) in [7]. Also, the z-score in [8] was -0.0853 (inactive); in assay [9] it was 0.108. Besides, the results for the composite z-score in assay [4] and in [10] were 0.0463 (inactive) and -0.206, respectively.

Take `CO[C@H]1COC(=O)[C@@H](C)COC(=O)[C@@H](OCc2ccccc2)C=C[C@@H]1C`: the z-score is 0.409 in assay [1]; -0.471 (inactive) in assay [2]; 0.687 (inactive) in assay [3]; -0.601 (inactive) in assay [5]; 1.14 (inactive) in assay [6]; 0.334 (inactive) in assay [7]. Also, the figures for the z-score in assay [8] and in assay [9] were -0.183 (inactive) and 0.681, respectively. For the same compound, the composite z-score is 0.976 (inactive) in assay [4] and 0.131 in assay [10].

As for `COc1ccc(O[C@H]2C=C[C@@H](c3ccccc3)O[C@@H]2CON=C(C)CCC(=O)OC[C@H]2O[C@H](c3ccccc3)C=C[C@@H]2Oc2ccc(OC)cc2)cc1`, the z-score in assay [1] was 0.319; in assay [2], 0.917 (inactive); in assay [3] it was 0.427 (inactive); in assay [5], -0.868 (inactive); in [6], 1.26 (inactive); in assay [7] it was 0.277 (inactive). In addition, the figures for the z-score in assay [8] and in assay [9] were 0.434 (inactive) and 0.476, respectively. Further, the figures for the composite z-score in assay [4] and in assay [10] were -0.497 (inactive) and -0.195, respectively.

Consider `CCOC(=O)[C@H](CC(C)C)NC(=O)CCC1CC(OC(=O)NCc2ccc3c(c2)OCO3)CC2(CCCC(COC(=O)NCC3CCCCC3)O2)O1` (stereo not given in full), for which the z-score in assay [1] is 0.471; in assay [2], 0.105 (inactive); in [3] it was 1.4 (inactive); in assay [5], -0.0326 (inactive); in [6], 0.494 (inactive); in assay [7], 0.536 (inactive). For the same compound, the z-score in assay [8] was 0.0926 (inactive); in [9], 1.32. In addition, the composite z-score in assay [4] is -0.19 (inactive); in assay [10], -0.0053.

As for `CC(C)=CCCC(C)=CCON=C1C[C@@H](O)[C@@H](O)[C@@H]2[C@@H]3C(=O)N(C4CCCCC4)C(=O)[C@@H]3CC[C@@H]12`, the z-score is -0.199 in [1]; -0.81 (inactive) in assay [2]; -0.454 (inactive) in assay [3]; 0.565 (inactive) in assay [5]; -0.709 (inactive) in assay [6]; 0.0915 (inactive) in [7]. The figures for the z-score in assay [8] and in assay [9] were -0.742 (inactive) and -0.51, respectively. The results for the composite z-score in assay [4] and in assay [10] were -0.42 (inactive) and 0.0905, respectively.

For `COc1cc(O)c(C(=O)C=Cc2ccc3c(c2)OCO3)c(OC)c1`, the z-score is 0.0215 in assay [1]; 1.12 (inactive) in assay [2]; -0.307 (inactive) in assay [3]; 1.2 (inactive) in [5]; 2.31 (inactive) in [6]; -0.45 (inactive) in assay [7]. In addition, the figures for the z-score in assay [8] and in assay [9] were -1.04 (inactive) and -0.144, respectively. Also, the values for the composite z-score in assay [4] and in [10] were 1.06 (inactive) and 0.215, respectively.

In the case of `COc1ccc(O[C@H]2C=C[C@@H](c3ccccc3)O[C@@H]2CON=C2[C@H]3CCn4c(=O)n(-c5ccccc5)c(=O)n4[C@H]3[C@H](O)[C@@H]3O[C@H]23)cc1`, the z-score in assay [1] is -1.63; in [2], 0.422 (inactive); in assay [3], -2.53 (inactive); in assay [5] it was -0.0417 (inactive); in assay [6], 0.0056 (inactive); in [7], 0.694 (inactive). The figures for the z-score in assay [8] and in assay [9] were 0.731 (inactive) and -1.92, respectively. For the same compound, the composite z-score in assay [4] is -0.268 (inactive); in assay [10], -0.403.

With `CO[C@H]1COC(=O)[C@@H]2CCCN2C(=O)CC=C[C@@H](C)[C@H](OC)COC(=O)[C@@H](OCc2ccccc2)C=C[C@@H]1C`, the z-score in assay [1] is -0.416; in assay [2], -1.72 (inactive); in assay [3], 1.58 (inactive); in [5], -1.01 (inactive); in assay [6], -0.965 (inactive); in [7] it was 0.421 (inactive). Moreover, the z-score is 0.29 (inactive) in [8] and 0.552 in [9]. The composite z-score in assay [4] was -2.88 (inactive); in assay [10], -0.284.
